Screening results from PubChem.
Most compounds without a hit are left out; they make up all but 3.6% or so of the library.
TGFb SMAD3 inh = qHTS for Inhibitors of TGF-b; Potency, µM (series often up to 46.1 µM), most hits filed as inhibitors; hit rate 1.2% among 410,000; AID 588855, 2011; HepG2 CAGA-GFP TGF-b/SMAD3 reporter, GFP fluorescence, 18 h; TGF-beta stimulated, 500 pg/mL final; also: nearly all actives have a fitted effect of over 65% in size
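First, reporter cells (HEPG2 CAGA-GFP) rested 2 h at 37 degrees C. Next, compounds were pinned in and TGF-beta added to 500 pg/mL final. After 18 h, GFP was imaged per cell and summed per well.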
Nrf2 ARE act = qHTS of Nrf2 Activators; AREc32 ARE-luciferase reporter (MCF7-derived line), luminescence, 24 h; hit rate 0.31% among 410,000; Potency, µM (series often up to 46.1 µM), hits mostly activators; AID 624171, 2012; also: nearly all actives have a fitted effect of over 65% in size
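AREc32 cells carrying an ARE-driven firefly luciferase, 1000 cells/well in OPTI-MEM with 5% FBS, dosed after overnight attachment and incubated 24 hr at 37 deg C. Steady-Glo luminescence read after 30 min at RT.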
HepG2 tox = qHTS for Inhibitors of TGF-b: Cytotox Counterscreen; HepG2 CAGA-GFP viability, ATP luminescence, 18 h; Potency, µM (titrated, usually from 46.1 µM), actives largely listed as cytotoxic; hit rate 0.76% among 410,000; AID 588856, 2011
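CellTiter-Glo luminescence gave cytotoxicity after 18 hours at 37 degrees C. The cells were HepG2 CAGA-GFP in 1% FBS DMEM, stimulated with 500 pg/mL TGF-beta after compound addition. %Activity was normalised to no-cell wells (complete cell-killing) and DMSO (no toxicity), and curves were fitted and classified.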
Nrf2 block = Nrf2 qHTS screen for inhibitors | A549 ARE-Fluc reporter, luciferase luminescence, 18-24 h | Potency, µM (titrated, usually from 46 µM), most hits filed as inhibitors | hit rate 2.1% among 360,000; also: nearly all actives have a fitted effect of over 60% in size
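Quantitative HTS in A549 cells stably bearing an antioxidant response element-firefly luciferase construct. Inhibition of Nrf2-driven transcription was scored by luminescence after 18-24 h of compound exposure at 37 °C.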
A549 tox-1 = Nrf2 qHTS screen for inhibitors: counterscreen for cytotoxicity; A549 ARE-Fluc cells, CellTiter-Fluor viability, 18-24 h; Potency, µM (top dose mostly 46 µM), most hits filed as inhibitors; hit rate 0.16% among 390,000; AID 504648, 2011
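A549 ARE_Fluc cells in 5% FBS OPTI-MEM were exposed to compounds in concentration-response for 18-24 h at 37 deg C. Viability was read by CellTiter-Fluor fluorescence (Ex 405/Em 525) after 30 min, before the luciferase read.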
FLuc enzyme inh = Nrf2 qHTS screen for inhibitors: Purified Fluc Biochemical Counterscreen for Hit Validation; shares compounds with Nrf2 block; purified firefly luciferase, luminescence inhibition; Potency, µM (titrated, usually from 57.5 µM), usual class: inhibitors; hit rate 4% among 1,400; AID 720522, 2013; also: nearly all actives have a fitted effect of over 65% in size
Target sequence (P08659 whole entry, looked up): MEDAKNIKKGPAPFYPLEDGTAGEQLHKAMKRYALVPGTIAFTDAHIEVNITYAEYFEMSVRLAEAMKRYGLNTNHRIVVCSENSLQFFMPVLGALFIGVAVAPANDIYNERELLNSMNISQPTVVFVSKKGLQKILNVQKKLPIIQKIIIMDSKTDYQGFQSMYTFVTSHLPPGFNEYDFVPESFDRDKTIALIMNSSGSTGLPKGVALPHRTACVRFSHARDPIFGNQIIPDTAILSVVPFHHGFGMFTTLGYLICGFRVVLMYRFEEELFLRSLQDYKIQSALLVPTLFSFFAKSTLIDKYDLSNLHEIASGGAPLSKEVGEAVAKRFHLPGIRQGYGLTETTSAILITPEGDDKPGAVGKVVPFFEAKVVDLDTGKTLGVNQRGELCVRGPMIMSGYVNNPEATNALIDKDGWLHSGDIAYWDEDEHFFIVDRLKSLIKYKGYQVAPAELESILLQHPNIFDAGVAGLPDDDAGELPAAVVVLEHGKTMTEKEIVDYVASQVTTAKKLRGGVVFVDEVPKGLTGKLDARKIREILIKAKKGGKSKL
A549 tox-2 = Nrf2 qHTS screen for inhibitors: A549 ARE-Fluc Cytotoxicity Counterscreen for Hit Validation | shares compounds with Nrf2 block | A549 ARE-Fluc cells, cytotoxicity counterscreen | Potency, µM (top dose mostly 46.1 µM), actives largely listed as inhibitors | hit rate 2% among 1,400;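 also: cells exposed to compounds for 18 to 24 hours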
ARE-Fluc inh = Nrf2 qHTS screen for inhibitors: Nrf2 A549 ARE-Fluc Confirmation Assay for Hit Validation. hit rate 74% among 1,400. Potency, µM (highest dose often 46.1 µM), usual class: inhibitors. shares compounds with Nrf2 block. A549 ARE-firefly luciferase reporter, luminescence; also: nearly all actives have a fitted effect of over 65% in size
Hits are given with their value; n = inactive; u = inconclusive; x = no result given; [ ] = remark or other dose. Calls follow the shape of the dose curve; as a rule, active = well fitted curve in the direction sought with a large enough effect; inconclusive = small, poorly fitted or top-dose-only effect, or another doubt; inactive = no such curve, though single readings can be large; an effect the other way counts as inactive or inconclusive.

SMILES | TGFb SMAD3 inh | Nrf2 ARE act | HepG2 tox | Nrf2 block | A549 tox-1 | FLuc enzyme inh | A549 tox-2 | ARE-Fluc inh
Nc1nc(CCl)nc(Nc2ccccc2)n1 | u | u | n | n | n | x | x | x
CC(=O)OCC(=O)C1(O)CCC2C3CCC4=CC(=O)CCC4(C)C3(F)C(O)CC21C (centres undefined) | n | n | n | 0.037µM | n | n | n | 0.021µM
Cc1nnsc1C(=O)Nc1ccc(S(=O)(=O)N2CCC(C)CC2)cc1 | n | n | n | 9.2µM | n | n | n | 5.2µM
NC(=O)CN(C/C=C/c1ccccc1)C/C=C/c1ccccc1 | n | n | n | n | n | x | x | x
CCN1/C(=C/c2ccc3cccc(C)c3[n+]2CC)Sc2ccccc21 | n | n | 14µM | 2.6µM | u | n | u | 2.1µM
COc1ccc(-c2[nH]c(-c3ccccc3)nc2SCC(=O)Nc2ccc3c(c2)OCCO3)cc1 | n | n | n | u | n | x | x | x
O=C(CSc1nccc(=O)[nH]1)Nc1cc(C(F)(F)F)ccc1N1CCOCC1 | n | n | n | n | n | x | x | x
COc1ccc(C(=O)C/C(=C\C(=O)c2ccc(C)cc2)c2ccccc2)cc1 | u | n | n | 2.6µM | u | n | n | 12µM
Cc1cccc2sc(NNC(=O)c3ccc(S(=O)(=O)N4CCc5ccccc5C4)cc3)nc12 | 11µM | n | n | u | n | n | n | 6.5µM
NC(=O)CC(NC(=O)Cc1cccc2ccccc12)c1ccc(N2CCCCCC2)c([N+](=O)[O-])c1 (centres undefined) | n | n | n | n | n | x | x | x
CCOc1cc(/C=C(\C#N)C(=O)Nc2ccccc2C(=O)O)ccc1OC(=O)c1ccc(C)cc1 | n | n | n | 2.1µM | n | u | n | 4.6µM
O=C(Cc1cccc2ccccc12)Nc1nc2ccccc2[nH]1 | n | n | n | x | n | x | x | x
CC(CCc1ccccc1)NC(=O)COC(=O)c1ccc([N+](=O)[O-])cc1 (centres undefined) | n | n | n | n | n | x | x | x
COc1ccc(CCN(C)Cc2c(O)ccc3cc(Br)ccc23)cc1OC | u | u | n | n | n | x | x | x
COc1cc([N+](=O)[O-])ccc1NC(=O)NCc1ccco1 | n | n | n | n | n | x | x | x
O=C(O)CCSc1nc2ccccc2n1-c1ccccc1 | n | n | n | 5.8µM | n | n | n | 5.8µM
O=C1CS/C(=N\N=C\c2ccco2)N1c1ccccc1 | n | u | n | u | n | x | x | x
O=C(Nc1ccccc1Cl)c1ccc([N+](=O)[O-])o1 | u | n | n | n | n | x | x | x
CCOC(=O)N1CCN(S(=O)(=O)c2ccc(C(=O)NNc3nc4ccc(Cl)cc4s3)cc2)CC1 | u | n | n | 5.8µM | u | n | n | 7.3µM
COc1ccc(C2=C/C(=C/c3cccnc3)C(=O)O2)cc1OC | n | n | n | n | n | x | x | x
COc1ccccc1N1CC(O)=C(c2nc3ccccc3c(=O)[nH]2)C1=N | n | n | n | n | n | x | x | x
Cn1cc(S(=O)(=O)N2CCc3ccccc32)cc1C(=O)NC(C)(C)C | u | n | n | 2.1µM | n | n | n | 4.6µM
CC1(C)N=C(N)N=C(N)N1c1ccc(OCC(=O)N2CCOCC2)cc1 | n | n | n | x | x | x | x | x
C1=C2C[N+]3(CCCC3)CC2Cc2ccc3ccccc3c21 (centres undefined) | n | n | n | 2.1µM | n | n | n | 7.3µM
O=C(O)c1cccc(-n2cccc2/C=C2\NC(=O)N(Cc3ccc(F)cc3)C2=O)c1 | n | n | n | n | n | x | x | x
SMILES | TGFb SMAD3 inh | Nrf2 ARE act | HepG2 tox | Nrf2 block | A549 tox-1 | FLuc enzyme inh | A549 tox-2 | ARE-Fluc inh
O=C(Nc1ccc(Br)cc1)C1CCCN(S(=O)(=O)c2cccnc2)C1 (centres undefined) | n | n | n | u | n | x | x | x
CCc1nc(N)nc(N)c1-c1ccc(Cl)c([N+](=O)[O-])c1 | u | n | n | 0.37µM | n | n | n | 0.92µM
Cc1ccc(NC(=O)C(C)OC(=O)/C=C/c2ccccc2)cc1 (centres undefined) | n | n | n | n | n | x | x | x
CC(C)=NNc1cc([N+](=O)[O-])cc2c1C(=O)N(C)S2=O (centres undefined) | n | n | n | n | n | x | x | x
COc1ccc(Cl)cc1Nc1nc(-c2sc(NC(=O)C(C)(C)C)nc2C)cs1 | n | n | n | 4.1µM | n | n | n | 1.8µM
C/C(=N\NC(N)=O)C1CC(Cc2ccccc2)C(=O)O1 (centres undefined) | n | n | n | n | n | x | x | x
Cn1cccc1C(=O)NC(=O)COC(=O)CNC(=O)c1ccc(Cl)cc1Cl | n | n | n | 2.6µM | n | u | n | 7.3µM
Fc1ccc(C2CCCN2Cc2nc(Cc3ccccc3F)no2)cc1 (centres undefined) | n | n | n | n | n | x | x | x
CCCCCn1ccc(=N)cc1 | n | n | n | 0.92µM | u | n | n | 1.6µM
Cc1ccc(-c2nnc(SCC(=O)NC3CCCC3)nc2-c2ccc(C)cc2)cc1 | u | n | n | 1.8µM | u | n | n | n
CCCSc1oc(-c2cccs2)nc1S(=O)(=O)c1ccc(C)cc1 | n | n | n | n[9.27 µM] | n | x | x | x
CCCCCCCn1ccc(=N)cc1 | u | n | n | 2.9µM | n | n | n | 6.5µM
C[C@]12CCC(=O)C=C1CC[C@@H]1[C@@H]2[C@@H](O)C[C@@]2(C)[C@H]1CC[C@]2(O)C(=O)COC(=O)CCC(=O)O | n | n | n | 0.33µM | n | n | n | 0.29µM
OCCNC(=S)Nc1ccc2c(c1)OCCO2 | n | n | n | n | n | x | x | x
CC1=C(C(=O)OC2CCCCCC2)C(c2ccccc2Cl)CC(=O)N1 (centres undefined) | u | n | n | n | n | x | x | x
Clc1ccc(C=NN2CCCCCC2)c(Cl)c1 | n | n | n | u | n | x | x | x
CC(=O)OCC(=O)C1(O)CCC2C3CC(F)C4=CC(=O)CCC4(C)C3C(O)CC21C (centres undefined) | n | n | n | 0.065µM | n | n | n | 0.018µM
